# Results reported in the supplement of paper PMC6805474.
# Unmarked numbers belong to inactive results.
# How the values were obtained:
# [1] = system: Schistosoma mansoni schistosomula (NMRI); test: phenotypic severity score (0-4); higher = more antischistosomal effect, active = 2 or more; details: 10 µM
# [2] = system: Schistosoma mansoni schistosomula (Liberian); test: drug effect (1 - score/DMSO control score) (fraction); higher = more antischistosomal effect, active = 0.5 or more; extreme values may be limits of the assay; details: 10 µM
# How it was run: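 A plate was valid only if its 0.1% DMSO wells averaged a score of at least 2. Those wells ran beside duplicate wells in which 50 Liberian-strain Schistosoma mansoni schistosomula each, transformed mechanically from cercariae and pre-incubated at least 12 h, met 10 µM compound in Medium 199 with 5% FCS at 37 °C, 5% CO2. Scoring was visual at 10× at 24, 48 and 72 h, from 3 (normal) to 0 (dead) in quarter-point steps. Drug effect was derived from the mean test-well score against the mean DMSO-well score, with negatives set to zero.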
# 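Throughout, for phenotypic severity score (0-4): visual microscopic scoring of shape, motility and density changes versus 0.5% DMSO solvent controls, one point per descriptor, degeneracy or death scored 4, mean of duplicate wells.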
Structure (SMILES),phenotypic severity score ([1]; 24 h),phenotypic severity score ([1]; 48 h),phenotypic severity score ([1]; 72 h),drug effect ([2]; 24 h),drug effect ([2]; 48 h),drug effect ([2]; 72 h)
CC1COC(Cn2cncn2)(c2ccc(Oc3ccc(Cl)cc3)cc2Cl)O1 (centres undefined),2 (active),1,2 (active),0.136,0.25,0.0727
CC(C)(C)C(O)C(Oc1ccc(-c2ccccc2)cc1)n1cncn1 (centres undefined),1,0,0,0.0909,0.15,0.127
Cc1nn(C)c(C)c1NS(=O)(=O)c1c(Cl)cc(-c2ccnc(N3CCNCC3)c2)cc1Cl,0,0,0,0.15,0.0811,0.152
Cc1nn(Cc2ccccc2)c(Cl)c1C(=O)NC1CCCCCC1,2 (active),0,0,0.0455,0.05,0.0727
Cc1cccc(C(=O)Nc2ccnc(N(C)C3CCN(CC(C)C)CC3)c2)c1,0,0,0,0.1,0.243,0.212
CC1(C)OB(O)c2ccc(C3=NOC(c4cc(Cl)c(F)c(Cl)c4)(C(F)(F)F)C3)cc21 (centres undefined),2 (active),0,1,1 (active),1 (active),1 (active)
Cc1cc(C2=NOC(c3cc(Cl)c(F)c(Cl)c3)(C(F)(F)F)C2)ccc1C(=O)NCc1ccc2c(c1)C(C)(C)OB2O (centres undefined),0,0,0,0.2,0.135,0.167
O=C1O[C@@H](COc2ccon2)CN1c1cc(F)c(C2=CCN(Cc3ccccc3)CC2)c(F)c1,0,0,0,0.1,0.167,0.25
Nc1c2c(nc3sc4c(c13)CCCC4)CCCC2,4 (active),4 (active),4 (active),0.545 (active),0.8 (active),0.564 (active)
CO/N=C(\C(=O)OC)c1ccccc1CO/N=C(\C)c1cccc(C(F)(F)F)c1,1,0,0,0.05,0.027,0.152
CO[C@@H]1CN(c2ccc(C#CC3(O)CN4CCC3CC4)c(Cc3ccccc3)n2)C[C@H]1O (some centres undefined),0,0,0,< 0,< 0,0.111
CO/C=C(/C(=O)OC)c1ccccc1Oc1cc(Oc2ccccc2C#N)ncn1,0,0,0,0.05,0.027,0.111
O=C1O[C@@H](CO)CN1c1cc(F)c(C2=CCN(Cc3ccccc3)CC2)c(F)c1,0,0,2 (active),0.05,0.111,0.188
CCc1nn(C)c(C(=O)NCc2ccc(Oc3ccc(C)cc3)cc2)c1Cl,1,1,2 (active),0.364,0.55 (active),0.455
